Reference: the supplement of paper PMC12632987

B1: FBXL12_hotspot_35_57 (protein)
chain: MRTVVVQNAGSSLEGVRYAALAALVAVRVLGARLEVQISPDASREQRLILAAAEALASGRPLEEVVAERGLSEEELEEVRRIAEELRAEAERAVAELRAR
B2: FBXL12_hotspot_35_58 (protein)
chain: MRVVVVRFEGSSEEGALYMATAALLAQRVLGARVVVEIHPDESREVRIIAAALRHLAEGLSWEEIREELGLTEEEMERARELAERLRAEVERLAAELRAR
B3: FBXL12_hotspot_35_59 (protein)
chain: MRTVRVVFRGTSPEGARYMALAAALAAKELGARVEIEIDPNESREVRIIAGALMVLAEGRSLEEVVEELGLTEEEVEEMKRIAEELRKETERLAAELRAR
B4: FBXL12_hotspot_35_60 (protein)
chain: MRTVRVVFEGTSPEGARYMALAAALAARELGARVEVRLDPSESREVKVIAAALRVLAEGRPLEEVVEELGLTEEEIEEMEKILEELREEVERLSAELRAR
B5: FBXL12_hotspot_35_61 (protein)
chain: MRVVRVVFEGTSVEGARYMALAALLAKEALGAKVEIELSPSESREVRVIAAALRMLAEGKSIEEVKEELGLSEEEVEEMKRLAEELRAETAELLAELKAR
B6: FBXL12_hotspot_35_62 (protein)
chain: MRRVVVRFTSPTPEGARYMAVTALLASRELGAEVEIEVAPDASLEIRRIAAALYALVTGVPVSEALARFGLPESEAPAVEAEAERLRAEVDEELARLRAR
B7: FBXL12_hotspot_52_63 (protein)
chain: MRTVTIVVSVESPDMEMARRTTETAAAIAEGLAAAGVRVVLVVRAAHADALAFATRRLAEVAARLGAELRVETHPSLDPAEVAAIAAAARAAAAAAAAAA
B8: FBXL12_hotspot_52_64 (protein)
chain: MRTVTIRVRIESPDMAMARRTTETAAAIARGLAAAGVRVVLEVEAAHLEALRFATRELARVAAELGAELRVRVHPSLDPEEVERVYREALAEAEAEAAAA
B9: FBXL12_hotspot_52_65 (protein)
chain: MRTVELVLVLQGDDVEAARRLLDRGVAIAEGLKAAGVRVRVVIEYSGSLESVPAVVEAMRRFKALGAEVRVVVSDDPALAEARAALRAAAEELGAEFVVR
B10: FBXL12_hotspot_54_66 (protein)
chain: KTVTLVVRAETVEALRTTLATALAIAEGLLAAGITVRVEIRARSEDVLEATRLATRAAERLEALGAEDIRVEVEVETEEERREVERVAEEERRRERERRA
B11: FBXL12_hotspot_109_3 (protein)
chain: KSVIVVLASGSPEHAETTFQTGVEIVKGLAEAGVKVGLLILTTKENEAIAEKALEEVKDYVAVSELVVFPTKEEFEAQLDKVKEEKIKRLEEKLEKLEEE
B12: FBXL12_hotspot_54_67 (protein)
chain: KTVTLVLRATTVEALRTTLATGVAIAKGLLAAGIRVRVVIRADSEDVLEATRIATRAAAELEALGAEDITVEIKVETEEEREEVEREAARVRAEAEAERA
B13: FBXL12_hotspot_54_68 (protein)
chain: KTVLLVVRATTVEALRRTLETAVAIAEGLLAAGHRVRVEIRVDSEDVLEATRLATRAAERLEALGAEDIRVEVRVETEEEKEEVERVAEETRREERERRA
B14: FBXL12_hotspot_54_69 (protein)
chain: KTVLIVVEAETLPALERSLATALEIARGLRAAGVRVEVRIRVRHPDVAAAAEAATRAAAEFRELGAERIEVEIETATEEDRERAEAARRETEARLAAEKA
B15: FBXL12_hotspot_54_70 (protein)
chain: KVVTIRVRAETIEAARRTVETAVEIARGLREAGIEVEVELELEAEDVEAAARLAAEARHAFERIGARRIEVRLRLARPEDAPVFERLFAEELERLRREEE
B16: FBXL12_hotspot_59_71 (protein)
chain: MRRVVVRGDPEAALRQARALLEALLELLVRHEGTPQEPRLLELLESTYRELLRTARELGDEAAIAAARAAIEAAEKRLSPELAARLRAAVAAAEAAVEAE

Molecular target: T1, FBXL12, Q9NXK8
T1 chain: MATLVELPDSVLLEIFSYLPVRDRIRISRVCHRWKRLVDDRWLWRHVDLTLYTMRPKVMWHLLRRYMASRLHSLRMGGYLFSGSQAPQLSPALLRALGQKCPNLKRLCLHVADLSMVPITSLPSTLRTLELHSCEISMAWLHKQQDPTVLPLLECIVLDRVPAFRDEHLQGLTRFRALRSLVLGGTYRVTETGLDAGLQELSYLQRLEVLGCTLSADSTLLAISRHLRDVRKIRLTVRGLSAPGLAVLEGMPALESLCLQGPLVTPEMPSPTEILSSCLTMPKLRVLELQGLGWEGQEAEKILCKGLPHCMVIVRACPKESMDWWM
Assay: median log2 fold change of GCK-ALFA target abundance (FLAG IP / Myc IP barcode read proportion) (log2 ratio); each designed protein is fused to an ALFA-tag nanobody in HEK293 cells to bring the named protein to FLAG-tagged glucokinase (GCK); Myc marks an untargeted standard; higher = target protein stabilised (more abundant)
Conditions: target protein: 3xFLAG-MCP-GCK-ALFA reporter; HEK293 landing pad (RPLP)
In short: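 HEK293 landing-pad cells received a recombined binder library fused to the ALFA nanobody and were induced with 2 μg mL^−1 doxycycline, then transfected with a plasmid encoding a FLAG-tagged target and a Myc-tagged standard. Lysates were collected after 48 h for anti-FLAG and anti-Myc immunoprecipitation, and the circular RNA barcodes were reverse transcribed, amplified and sequenced. Target abundance for each binder is the median log2 ratio of FLAG to Myc barcode read proportions. Barcodes had to reach a proportion of at least 10^−7 in both replicates, each binder needed at least 3 barcodes per replicate, a pseudocount of 10^−6 was applied, and the two replicates were pooled.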
B1 was tested, and the “median log2 fold change” value was -0.0958. B2 was tested, and the “median log2 fold change” value was -0.372. B3 was tested, and the “median log2 fold change” value was -0.274. With B4 the “median log2 fold change” value was -0.434. With B5 the “median log2 fold change” value was -0.36. B6 was tested, and the “median log2 fold change” value was 0.1. B7 was tested, and the “median log2 fold change” value was -0.889. In the case of B8, the “median log2 fold change” value is reported as -0.455. For B9, the “median log2 fold change” value was -0.218. In the case of B10, the “median log2 fold change” value is reported as -0.267. With B11 the “median log2 fold change” value was 0.364. With B12 the “median log2 fold change” value was -0.0916. B13 was tested, and the “median log2 fold change” value was -0.347. B14 was tested, and the “median log2 fold change” value was -0.0113. With B15 the “median log2 fold change” value was -0.0489. With B16 the “median log2 fold change” value was -0.323.
